Data as given in PubChem BioAssay AID2553 (Johns Hopkins Ion Channel Center, 2010).
Screen size: about 310,000 compounds; about 3,300 (1.1%) were called active.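 Rule for the calls: active = B-score under library mean minus 3 SD, initial fluorescence not abnormally high, positive integrated signal ratio; inactive = the rest.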 For the sample, actives were picked, then their nearest neighbours and some compounds at random.

These compounds were tested against Short transient receptor potential channel 6 (Mus musculus) (UniProt Q61143) (assay: mouse TRPC6 channel inhibitors, primary screen, cell-based, HEK293, membrane potential dye (AID 2553;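 for B-score: B-score derived from integrated fluorescence ratio over the kinetic read; more negative B-score means stronger inhibition of depolarization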)). Conditions: ACh-evoked depolarization, at 10 µM; hits give low values.
Sequence of Short transient receptor potential channel 6 (Mus musculus) (Q61143 whole entry, looked up): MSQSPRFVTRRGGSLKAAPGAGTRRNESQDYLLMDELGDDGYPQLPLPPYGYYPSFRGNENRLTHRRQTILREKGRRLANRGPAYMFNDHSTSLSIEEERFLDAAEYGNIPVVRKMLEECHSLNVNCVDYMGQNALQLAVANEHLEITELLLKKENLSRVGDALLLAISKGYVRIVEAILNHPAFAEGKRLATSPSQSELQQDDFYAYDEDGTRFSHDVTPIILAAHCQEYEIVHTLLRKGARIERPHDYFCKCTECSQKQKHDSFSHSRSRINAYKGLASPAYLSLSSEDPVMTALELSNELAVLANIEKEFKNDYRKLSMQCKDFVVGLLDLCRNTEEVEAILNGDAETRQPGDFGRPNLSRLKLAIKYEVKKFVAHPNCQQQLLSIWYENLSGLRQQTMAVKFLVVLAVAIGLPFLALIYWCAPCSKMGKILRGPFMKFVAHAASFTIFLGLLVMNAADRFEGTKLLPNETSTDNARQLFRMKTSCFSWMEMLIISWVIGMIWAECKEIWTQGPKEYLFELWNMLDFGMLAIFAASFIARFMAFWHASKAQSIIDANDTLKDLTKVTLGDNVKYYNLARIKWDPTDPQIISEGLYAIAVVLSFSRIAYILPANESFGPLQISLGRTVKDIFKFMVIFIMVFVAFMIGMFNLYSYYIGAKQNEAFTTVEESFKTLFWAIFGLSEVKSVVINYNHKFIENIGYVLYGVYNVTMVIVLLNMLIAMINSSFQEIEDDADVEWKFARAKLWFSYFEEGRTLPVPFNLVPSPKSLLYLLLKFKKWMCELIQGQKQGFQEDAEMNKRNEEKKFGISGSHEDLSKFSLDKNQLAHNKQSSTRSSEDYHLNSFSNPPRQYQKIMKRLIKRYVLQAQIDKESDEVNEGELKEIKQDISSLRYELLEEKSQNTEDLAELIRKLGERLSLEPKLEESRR
In the case of COc1ccc(COCCN2CCN(S(=O)(=O)c3ccccc3)CCC2=O)cc1, the B-score is reported as “inactive”.
COC(=O)C1=C(C)N(C)C(=S)NC1c1cc(OC)ccc1OC (stereo not given) was tested, and the B-score was “inactive”.
With COc1ccc(C(=O)C2CCCN(C(=O)c3cc(C)on3)C2)cc1F (stereo not given) the B-score was “inactive”.
For CC(=O)Nc1ccc(NS(=O)(=O)c2cc(C)sc2C)cc1, the B-score was “inactive”.
With COc1ccc(C(=O)Nc2nc(-c3ccc(S(=O)(=O)N4CCOCC4)cc3)cs2)cc1 the B-score was “inactive”.
Clc1ccc(-n2nnnc2-c2cnc(-c3ccccn3)nc2-c2cccs2)cc1 was tested, and the B-score was -6.02 (active).
With Cn1c(S(=O)(=O)O)nc2ccccc21 the B-score was “inactive”.
With COc1ccc(-c2nonc2NC(=O)c2oc3ccc(F)cc3c2C)cc1OC the B-score was “inactive”.
CCOC(=O)c1sc(N(Cc2ccccc2)C(=O)CN2C(=O)CN(C)C2=O)nc1C was tested, and the B-score was “inactive”.
With C/C(=N\Nc1nc2ccccc2[nH]1)c1cccs1 the B-score was -13.6 (active).
With CCC(=O)N1CCCc2ccccc21 the B-score was “inactive”.
In the case of Cc1ccc(NC(=S)N(CCCN2CCCC2)Cc2cccn2Cc2ccc(Cl)cc2)cc1, the B-score is reported as -5.03 (active).
With O=C(NCCCn1ccnc1)C(=O)NCC1OCCN1S(=O)(=O)c1cc(F)ccc1F (stereo not given) the B-score was “inactive”.
For CCCCN=C(N)/C(C(=O)OCC)=C(\O)c1ccc(OC)cc1, the B-score was “inactive”.
For NNC(=O)C1CCCn2c1nc1sc3c(c1c2=O)CCCC3 (stereo not given), the B-score was “inactive”.
In the case of Oc1ccccc1-c1cc(-c2ccc(Cl)cc2)n[nH]1, the B-score is reported as “inactive”.
In the case of S=C(Nc1ccc(Cl)cc1Cl)N1CCCC1, the B-score is reported as “inactive”.
For CCCc1cc(=O)oc2c(C)c(O)c(CN3CCCCC3)cc12, the B-score was -5.62 (active).
In the case of O=c1c(-c2ccc(Cl)cc2)[n+]([O-])c2ccccc2n1OCc1nc2ccccc2[nH]1, the B-score is reported as “inactive”.
For COC(=O)c1c(-c2cccs2)csc1NC(=O)CSc1ncnc2sc(C)c(C)c12, the B-score was “inactive”.
With COc1c(C=O)c(CCN(C)C(=O)c2ccc(F)cc2)cc2c1OCO2 the B-score was “inactive”.
With O=C(NCCN1CCOCC1)c1ccc2c(c1)N(Cc1ccc(Cl)cc1)CCS2 the B-score was “inactive”.
For CCn1c(C)cc(=O)cc1-c1ccc(Cl)cc1, the B-score was “inactive”.
CCCC(=O)Nc1ccc(C(=O)NCCCn2ccnc2)cc1 was tested, and the B-score was -6.02 (active).
In the case of O=C(c1cnc(Cl)c(Cl)c1)N1CCN(S(=O)(=O)c2ccc(F)cc2)CC1, the B-score is reported as “inactive”.
For CCCCc1nc(NCCN)c(C#N)c2c1CSC(C)(C)C2, the B-score was -5.09 (active).
In the case of Cc1cc2c(=O)n(CC(=O)NCC(=O)Nc3ccc(C(C)C)cc3)cnc2s1, the B-score is reported as “inactive”.
C/C(=N\NC(=O)C1(C)CC1(Br)Br)c1ccc(C)cc1C (stereo not given) was tested, and the B-score was “inactive”.
With Cc1cccc(-[n+]2c(-c3cccc(Br)c3)[nH]c3nc4ccccc4nc32)c1 the B-score was -6.45 (active).
For CSc1nnc(-c2ccc(C(F)(F)F)cn2)o1, the B-score was “inactive”.
Cc1ccc2nc(C)c3c(c2c1)N(c1ccccc1)CC3 was tested, and the B-score was -8.61 (active).
With CCC(c1nnnn1C1CCCC1)N1CCN(C(=O)c2ccco2)CC1 (stereo not given) the B-score was “inactive”.
For CC(C)C(c1nnnn1C1CCCCC1)N1CCN(C(=O)c2ccco2)CC1 (stereo not given), the B-score was “inactive”.
With O=S(=O)(Nc1ccccc1Br)c1cccs1 the B-score was “inactive”.
In the case of Cc1ccc(CN2CCN(Cc3ccc4ncccc4c3)CC2CCO)cc1 (stereo not given), the B-score is reported as “inactive”.
For CCN(Cc1ccncc1)C(=O)c1cccc(S(=O)(=O)N2CCOCC2)c1, the B-score was “inactive”.
With CC(C)(C)n1nnnc1C(c1ccc(Cl)cc1)N1CCSCC1 (stereo not given) the B-score was “inactive”.
For CC(C)CCNc1nc(N2CCCC2)c2c(c1C#N)CCN(C)C2, the B-score was -6.63 (active).
With CC(=O)c1cc(NC(=O)c2ccccc2)c(=O)oc1/C=C/N(C)C the B-score was -5.52 (active).
For NC(=O)COc1ccc(/C=N/NC(=O)C2CCCN2S(=O)(=O)c2ccc(Cl)cc2)cc1 (stereo not given), the B-score was “inactive”.
With Cc1cc(NC(=O)CN2CCCCC2C)nc2c1c(=O)oc1ccccc12 (stereo not given) the B-score was “inactive”.
With Cc1ccc(SCC(=O)NNC(=O)c2ccc(S(C)(=O)=O)cc2)cc1 the B-score was “inactive”.
For COc1ccc(NC(=O)CCS(=O)(=O)c2cc3c(cc2Cl)NC(=O)CO3)cc1OC, the B-score was “inactive”.
For CC(C)(C)c1cc(CN2CCN(CCC#N)CC2)cc(C(C)(C)C)c1O, the B-score was “inactive”.
COCCn1cnc2c1c(=O)n(Cc1ccc(Br)cc1)c(=O)n2Cc1ccccc1 was tested, and the B-score was “inactive”.
COc1cc(C2C(C(=O)c3cccs3)=C(O)C(=O)N2CCN2CCOCC2)ccc1OCCC(C)C (stereo not given) was tested, and the B-score was “inactive”.
With COc1ccc(C(=O)NC2CCN(C(=O)Nc3ccc(F)cc3)CC2)cc1 the B-score was “inactive”.
In the case of COCC1CCN(C(=O)C2CCC(=O)N(Cc3cccc(C(F)(F)F)c3)C2)CC1 (stereo not given), the B-score is reported as “inactive”.
For O=C1N(c2ccc(Cl)cc2)C(c2ccc(Cl)cc2)N2CCCN12 (stereo not given), the B-score was “inactive”.
COCCCNCCOCCOc1ccc(Cl)cc1Br was tested, and the B-score was “inactive”.
